FLuc modulator: inhibits or activates purified firefly luciferase, miR-21 counter-screen | actives 6.9% (n = 360,000) | P08659 | AID 588342 | purified FLuc, Km substrates, luminescence inhibition | Potency, µM (top dose mostly 57.5 µM), without a hit: at the highest dose activity change, negative = inhibition, actives largely listed as inhibitors;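 note: plate controls were vehicle for no effect and reference inhibitor for full effect; nearly all actives have a fitted effect of over 55% in size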
Target sequence (P08659 whole entry, looked up): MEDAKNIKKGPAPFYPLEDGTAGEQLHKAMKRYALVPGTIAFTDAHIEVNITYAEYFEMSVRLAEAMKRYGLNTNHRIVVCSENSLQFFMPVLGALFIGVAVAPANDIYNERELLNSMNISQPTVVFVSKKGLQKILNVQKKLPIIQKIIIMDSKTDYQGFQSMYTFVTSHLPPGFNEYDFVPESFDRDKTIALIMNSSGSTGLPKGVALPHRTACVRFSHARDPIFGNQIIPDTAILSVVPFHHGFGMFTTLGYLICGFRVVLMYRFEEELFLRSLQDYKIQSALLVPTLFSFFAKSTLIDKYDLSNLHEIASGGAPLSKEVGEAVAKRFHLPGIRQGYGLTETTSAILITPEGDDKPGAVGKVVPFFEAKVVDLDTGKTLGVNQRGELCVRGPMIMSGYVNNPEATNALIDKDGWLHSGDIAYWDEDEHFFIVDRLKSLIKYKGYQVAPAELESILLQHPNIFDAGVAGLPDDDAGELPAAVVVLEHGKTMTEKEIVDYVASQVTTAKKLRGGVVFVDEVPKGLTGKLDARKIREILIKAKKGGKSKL
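Purified P. pyralis luciferase, 10 nM final, with Km-level 10 uM D-luciferin and 10 uM ATP in 50 mM Tris acetate pH 7.5, 10 mM Mg acetate, 0.01% Tween-20, 0.05% BSA; 6-point qHTS titration about 60 µM downward; luminescence read.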
ELG1 DNA repair: blocks ELG1-dependent DNA repair in HEK293T cells; HEK293T ELG1-luciferase reporter, luminescence, 16 h; DNA damage induced by 5-fluorouridine; Potency, µM (titrated, usually from 46.1 µM), inactives show at the highest dose activity change, negative = inhibition, usual class: inhibitors; actives 2.3% (n = 330,000); AID 504467; note: % is set by controls: 0 for no effect and ±100 for the full control effect; nearly all actives have a fitted effect of over 55% in size
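Cells (2,000 per well) received 5-fluorouridine plus test compound or DMSO and were incubated 16 hr at 37 °C, 5% CO2. Luciferase activity was read by luminescence 30 min after ONE-Glo addition; signal suppression marked inhibition of damage-induced ELG1 function.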
SMN2 splice up: SMN2 splice variant enhancement; HEK293 SMN2-luciferase splicing reporter, luminescence, 30-36 h; Potency, µM (doses to about 46.1 µM), inactives show at the highest dose activity change, positive = activation, usual class: activators; actives 2.8% (n = 210,000); AID 1458; note: % of control where 0% means no effect; nearly all actives have a fitted effect of over 55% in size
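qHTS luciferase splicing reporter: luminescence rises when SMN2 exon 7 is included in transfected HEK293 cells. Compound exposure lasted 30-36 h at 37C, with 4.5 mM final sodium butyrate as control, followed by a ONE-Glo read.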
Rab9 promoter act: activators of Rab9 promoter | Potency, µM (doses to about 9.22 µM), for the others: at the highest dose activation, negative = inhibition, actives largely listed as activators | Huh7 Rab9 promoter-luciferase reporter, luminescence, 24 h | actives 2.8% (n = 320,000) | AID 485297; note: % of control where 0% means no effect; nearly all actives have a fitted effect of over 60% in size
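Steps: seed 1500 Huh7 Rab9-luc cells per well, rest 2 h at 37 °C; add compound in DMSO; incubate 24 h; add luciferase reagent, 10 min ambient; read luminescence.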
NPC1 prom act: NPC1 promoter activation | Potency, µM (doses to about 9.22 µM), without a hit: top-dose activation, actives largely listed as activators | actives 2.4% (n = 320,000) | AID 485313 | Huh7 NPC1 promoter luciferase reporter, 24 h; note: % of control where 0% means no effect; nearly all actives have a fitted effect of over 60% in size
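Huh7 cells stably carrying NPC1 promoter–luciferase, plated in Opti-MEM with 10% FBS for 2 h, were exposed to compound in DMSO for 24 h at 37 °C; luciferase reagent was added for 10 min and luminescence read.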
ELG1 genotox: genotoxicity induction in ELG1-luciferase HEK293T cells | HEK293T ELG1-luciferase reporter, luminescence, 16 h | Potency, µM (highest dose often 46 µM), without a hit: at the highest dose activity change, positive = activation, actives largely listed as activators | actives 1.3% (n = 330,000); note: % of control where 0% means no effect; nearly all actives have a fitted effect of over 60% in size
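HEK293T cells expressing luciferase-tagged ELG1 were exposed to compound or DMSO vehicle for 16 hr at 37 °C and 5% CO2. Luciferase activity was then measured with ONE-Glo after 30 min at room temperature.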
Starred values were filed as active, the others as inactive; ? = inconclusive; . = no result given; [ ] = another dose, or the depositor's remark. The list is not random: actives were taken first. Their share in the collection is about 9.4%. Calls come from the whole dose curve; as a rule, active = well fitted curve in the direction sought with a large enough effect; inconclusive = small, poorly fitted or top-dose-only effect, or another doubt; inactive = no such curve, though single readings can be large; an effect the other way counts as inactive or inconclusive. Potency is the fitted concentration of half-maximal effect.

SMILES	FLuc modulator	ELG1 DNA repair	SMN2 splice up	Rab9 promoter act	NPC1 prom act	ELG1 genotox
CC1(C)Cc2c(sc3nc(-c4cccs4)n(N)c(=O)c23)CO1	6µM*	?	-9%	2.8µM*	?	-15%
CCCCS/C(N)=N/N=C/c1ccccc1O	13µM*	?	3%	3.2µM*	?	?
Cc1cc([N+](=O)[O-])ccc1N=Nc1c(N)[nH]n(-c2ccccc2)c1=O	-6%	4%	2%	-2%	8%	-1%
O=C(N/N=C/c1ccc([N+](=O)[O-])o1)c1cc(-c2ccc(-c3ccccc3)cc2)nc2ccccc12	0.15µM*	?	2.5µM*	?	?	?
CC(C)c1ccc(NC(=S)NNC(=O)c2cccs2)cc1	21µM*	?	?	?	?	?
O=[N+]([O-])c1cc(-c2nc(-c3ccccn3)no2)ccc1NCc1ccccc1	-18%	.	.	.	.	.
Cn1c(=O)c(C(=O)COc2ccc(F)cc2Cl)c(N)n(Cc2ccccc2)c1=O	-1%	23µM*	-22%	2%	4%	-10%
Cc1cccnc1NC(=O)CNC(=O)c1cccs1	1%	1%	.	-5%	-3%	0%
O=c1cc(-c2ccc3c(c2)OCCO3)oc2ccc(Cl)cc12	0.38µM*	?	2.5µM*	0.45µM*	0.63µM*	2.9µM*
CCC(Cn1nnc2ccccc2c1=O)NC(=O)Nc1cc(C)cc(C)c1 (configuration not stated)	-10%	.	-3%	.	.	.
Cc1ccc(/C(O)=C/C(=O)C(=O)NC23CC4CC(CC(C4)C2)C3)cc1	17µM*	?	.	3.2µM*	?	6%
COCCn1c(C)cc(C(=O)CSc2cc(C)c3ccc(OC)cc3n2)c1C	3µM*	-12%	.	19%	7%	2%
CCCCn1nnc(NC(=O)c2ccc(-c3cccc(Cl)c3)o2)n1	?	11%	-10%	11%	14%	0%
Cc1ccc(C)c(N2CCN(C(=O)c3cc(S(=O)(=O)N4CCCCC4)cn3C)CC2)c1	-5%	.	.	.	.	.
O=C(/C=C/c1ccccc1)Nc1scc(-c2ccccc2)c1C(=O)O	3µM*	?	11µM*	1.6µM*	2.5µM*	12%
COCCc1nn2c(=O)cc(COC(=O)c3ccc4c(c3)OCO4)nc2s1	-7%	.	.	.	.	.
C/C(N)=C(/C#N)C(=O)CSc1nnc(Nc2ccccc2C)s1	?	26%	-6%	20%	?	15%
COCCNC(=O)C(c1cccnc1)N(Cc1ccccc1)C(=O)Cn1nnc2ccccc21 (configuration not stated)	?	?	26%	?	18%	?
CC(C)Oc1ccc(C(=O)NC(Cc2c[nH]c3ccccc23)C(=O)NN)cc1 (configuration not stated)	12µM*	0%	.	3%	-3%	2%
COc1cccc(C(=O)c2cn(CC(=O)Nc3cccc(Cl)c3C)c3nc(C)ccc3c2=O)c1	4%	.	.	.	.	.
NC1=NC(=O)/C(=C/c2ccc(Br)cc2)S1	-12%	?	.	0%	3%	1%
Cc1ccc(-c2ccc(SCC(=O)N3CCCc4ccccc43)nn2)cc1	8.5µM*	?	17%	8%	7%	3%
CC1(C)NC(=O)N(CC(=O)N2CCN(S(=O)(=O)c3ccccc3C(F)(F)F)CC2)C1=O	4%	-13%	.	-7%	0%	-1%
Cn1c(=O)c2sccc2n2c(CCC(=O)Nc3ccc(F)cc3)nnc12	-1%	.	-11%	.	.	.
O=C(CN1C(=O)COc2ccccc2C1=O)c1ccc2c(c1)OCCO2	6.7µM*	?	.	-3%	-4%	5%
SMILES	FLuc modulator	ELG1 DNA repair	SMN2 splice up	Rab9 promoter act	NPC1 prom act	ELG1 genotox
N/C(=N\OC(=O)Cc1ccccc1)c1ccccn1	17µM*	?	20%	11%	12%	10%
CCOC(=O)c1c(C)[nH]c(C(=O)N/N=C\c2ccccc2O)c1C	6.7µM*	?	-78%	-6%	-7%	?
Nc1nc(CSc2nc3ccccc3[nH]2)cs1	?	?	19%	?	?	12%
CNC(=O)c1ccsc1NC(=O)c1ccc2c(c1)CCCC2	0.95µM*	?	11µM*	12%	-3%	17%
COc1cc(-c2nnc(-c3cc(OC)c(OC)c(OC)c3)o2)cc(OC)c1OC	3%	8.2µM*	23%	-4%	-1%	0%
COc1ccc(OCCOc2ccc(C)nc2[N+](=O)[O-])cc1	24µM*	?	?	?	?	?
COc1cccc(C2CC(=O)Nc3c2c(=O)nc2c(C)cccn32)c1 (configuration not stated)	2%	.	4%	.	.	.
Cc1cc(S(=O)(=O)N2CCN(Cc3noc(CCC(=O)N4CCCCC4)n3)CC2)ccc1F	-1%	.	.	.	.	.
COc1ccc(/C=C/C(=O)c2ccc3c4c(cccc24)CC3)cc1	15µM*	-8%	.	-4%	-1%	0%
C=CC[C@H](CC(=O)N(CCO)Cc1ccccc1)C(=O)N[C@H](COC(=O)[C@@H](CC=C)Cc1ccc(F)cc1)Cc1ccccc1	.	21µM*	.	.	.	-8%
COc1ccc(NC(=O)c2ccc3c(c2)CCN3S(=O)(=O)c2ccc(C)cc2)cc1Cl	-7%	.	3%	.	.	.
CC1(C)CC(=O)C=C(c2ccc(-c3ccccc3)cc2)C1	?	?	.	?	2.8µM*	?
CCCCOc1ccc(C(=S)N2CCC(C(N)=O)CC2)cc1	24µM*	?	?	4.5µM*	?	?
COc1ccccc1-n1nc(-c2ccccc2)c2cnc3c(F)cc(F)cc3c21	-6%	.	-5%	.	.	.
Cc1c(Cc2ccccc2)c(=O)oc2c(C)c(OCC(=O)N3CCC(C(=O)O)CC3)ccc12	17µM*	-3%	.	5%	0%	2%
O=C(/C=C/c1ccc(-c2ccccc2)o1)c1ccccc1	6.7µM*	?	.	26%	?	?
Cc1cccc(C(=O)NC2CCCCCCC2)c1	12µM*	?	.	4.5µM*	4µM*	?
CN(CC(=O)Nc1ccc(Cl)c(Cl)c1)C(=O)c1cccc2cccnc12	3%	-21%	.	4%	-5%	0%
Cc1cc(OCC(=O)Nc2c(C(=O)c3ccccc3)oc3ccccc23)cc(C)c1Cl	3%	.	18%	.	.	.
COc1cccc2[nH]c(C(=O)NN)c(N)c12	-20%	?	.	-4%	2%	-6%
COc1ccc(C(=O)N/N=C(\C)CC(=O)Nc2ccc3ccccc3c2)c(OC)c1	-12%	6%	.	3%	6%	-2%
COc1cccc(-c2cc(C(=O)Nc3cc(Cl)ccc3O)on2)c1	-16%	.	.	.	.	.
N[C@@H](Cc1[nH]nc2ccccc12)C(=O)O	.	.	1%[9.22 µM]	.	.	.
CCc1ccccc1NC(=O)C1CCCN(S(=O)(=O)c2ccc3[nH]c(=O)ccc3c2)C1 (configuration not stated)	-1%	.	.	.	.	.
